Sampled rows, rich in hits. Any-hit rate of the full collection: about 10%.
MmCpn inh – blocks the Methanococcus maripaludis chaperonin Mm-Cpn; purified Mm-Cpn ATPase, ADP Transcreener TR-FRET; hit rate 0.031% among 330,000; AID 504842; Potency, µM (highest dose often 76.9 µM), inactives show at the top dose activity, negative = inhibition, usual class: inhibitors; further: potency means the concentration at half of the fitted maximal effect; nearly all actives have a fitted effect of over 80% in size
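Measured: ADP formation by purified Mm-CPN. Conditions: 25 nM protein, 10 uM ATP, Tris pH 7.4 with Mg2+, K+ and DTT, 37°C for 30 min. Detection: Transcreener HTRF after 30 min at room temperature.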
PLK1 PBD block – PLK1 (human) polo-box domain binding inhibition. Potency, µM, for inactives: max response, negative = inhibition, usual class: inhibitors. Plk1 PBD binding of FITC phosphopeptide, fluorescence polarization. hit rate 2.8% among 360,000. AID 720504; further: potency means the concentration at half of the fitted maximal effect; series mostly up to about 57 µM; nearly all actives have a fitted effect of over 65% in size
G9a block – inhibitors of human histone lysine methyltransferase G9a; Q96KQ7; G9a H3K9 monomethylation, AlphaScreen, 2 h; Potency, µM (highest dose often 102 µM), without a hit: at the highest dose activity, negative = inhibition, hits mostly inhibitors; hit rate 8.8% among 350,000; AID 504332; further: potency means the concentration at half of the fitted maximal effect; nearly all actives have a fitted effect of over 75% in size
Target sequence (Q96KQ7 913-1193 limits assumed): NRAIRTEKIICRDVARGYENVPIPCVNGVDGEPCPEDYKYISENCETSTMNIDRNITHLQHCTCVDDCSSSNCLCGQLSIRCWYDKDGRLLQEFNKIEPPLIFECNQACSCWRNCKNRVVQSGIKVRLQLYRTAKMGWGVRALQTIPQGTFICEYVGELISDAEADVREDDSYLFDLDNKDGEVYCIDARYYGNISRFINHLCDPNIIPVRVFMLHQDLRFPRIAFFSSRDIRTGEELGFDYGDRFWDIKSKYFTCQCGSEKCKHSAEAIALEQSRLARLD
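G9a (20 nM) was preincubated 15 min with compound, then reacted 2 h at room temperature with 500 nM biotin-H3K9 peptide and 20 µM SAM. Monomethyl-H3K9 detected by AlphaScreen using anti-H3K9me1 antibody.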
Sfp PPTase inh – inhibitors of Bacillus subtilis Sfp phosphopantetheinyl transferase | Q9F4F7 | Biochemical Sfp PPTase activity, qHTS | Potency, µM, inactives show largest response in the series, negative = inhibition, most hits filed as inhibitors | hit rate 3.5% among 310,000 | AID 1490;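 further: the enzyme is Sfp with the accession as filed and its product quenches rhodamine fluorescence; potency means the concentration at half of the fitted maximal effect; 0% = enzyme reaction without inhibitor and -100% = no enzyme wells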
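After 15 min at room temperature with compound, 15 nM Sfp received 5 uM rhodamine-CoA plus 12.5 uM BHQ-2-ybbR (50 mM Hepes pH 7.6, 10 mM MgCl2). Rate came from the fluorescence difference over 30 min, ex 525/em 598 nm.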
CCT modulator – modulators of cytosolic chaperonin (CCT/TRiC) activity | purified chaperonin ATPase assay, HTRF ADP detection, 30 min | activity change, % (concentration not given with the values), hits read low | hit rate 0.3% among 360,000; in the data active means activity change below about -30%
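TRiC (40 or 20 nM final, by batch activity) in 30 mM Tris pH 7.4, 100 mM KCl, 5 mM MgCl2, 1 mM DTT was treated with compound at 76 uM single dose, then 10 uM ATP, 30 min at 37 °C. ADP was read by HTRF Transcreener.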
VDR inh – blocks the human vitamin D receptor; P11473; VDR-SRC2-3 peptide fluorescence polarization, 2 h; Potency, µM, for the others: max response, negative = inhibition, actives largely listed as inhibitors; hit rate 0.93% among 400,000; further: potency means the concentration at half of the fitted maximal effect
Target sequence (P11473 whole entry, looked up): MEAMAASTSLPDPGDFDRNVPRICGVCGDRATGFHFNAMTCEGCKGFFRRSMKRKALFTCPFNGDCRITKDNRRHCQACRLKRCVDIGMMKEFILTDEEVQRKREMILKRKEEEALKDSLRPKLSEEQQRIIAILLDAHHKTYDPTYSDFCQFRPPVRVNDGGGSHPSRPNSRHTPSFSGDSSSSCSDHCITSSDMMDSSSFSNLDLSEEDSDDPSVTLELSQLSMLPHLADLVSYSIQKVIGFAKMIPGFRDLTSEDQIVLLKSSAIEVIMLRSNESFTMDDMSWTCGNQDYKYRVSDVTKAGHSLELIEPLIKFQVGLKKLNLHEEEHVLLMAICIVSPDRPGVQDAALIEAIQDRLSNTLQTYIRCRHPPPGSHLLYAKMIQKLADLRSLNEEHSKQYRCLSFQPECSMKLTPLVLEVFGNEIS
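VDR–SRC2-3 interaction, FP format. Cmpds 23 nl via pintool, brief spin, 2 h ambient incubation.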
The depositor's hits bear a star; ? = inconclusive; . = not tested or not shown; [ ] = remark or other dose. Unless noted, the call rests on the fitted dose curve; in most records, active means well fitted curve in the direction sought with a large enough effect; inconclusive means small, poorly fitted or top-dose-only effect, or another doubt; inactive means no such curve, though single readings can be large; an effect the other way counts as inactive or inconclusive. Unless noted, on the % scale 0 is the no-effect control and ±100 the full control effect.

SMILES | MmCpn inh | PLK1 PBD block | G9a block | Sfp PPTase inh | CCT modulator | VDR inh
Cc1ccc(NC(=O)c2cc(C)nc3c2c(C)nn3-c2cccc(Cl)c2C)c(C)c1 | . | . | 1%[59 µM] | . | . | -2%
COc1cc(CC(=O)NCC(C)(C)N2CCOCC2)cc(OC)c1OC | 2% | 5% | 50µM* | 20% | -1 | 6%
COc1ccc(-n2c(C)cc(C(=O)CCl)c2C)cc1 | 2% | ? | 56µM* | -8% | -2 | ?
Cc1ccc(N/C=C/C(=O)c2ccc(C)cc2)cc1 | -1% | -4% | ? | 4% | -4 | -5%
Oc1ccc(Br)cc1C=Nc1ccc(Cl)cc1 | -6% | 21µM* | -41% | 6% | -1 | -4%
OCCN(CCO)c1ncnc2c1sc1nc(N3CCOCC3)c3c(c12)CCCC3 | 0% | 0% | -51% | -18% | -1 | -21%
Nc1nc(-c2ccc3c(c2)OCCO3)cs1 | -2% | -3% | ? | -22% | -1 | 2%
Cc1cccc(NC(=O)C2SC(=Nc3c(C)cccc3C)C(C(=O)N3CCOCC3)=C2N)c1 (configuration not stated) | 2% | -3% | 1.6µM* | -13% | 0 | ?
O=C(O)c1ccccc1-c1ccccc1C(=O)NCc1ccco1 | -1% | -10% | 50µM* | 12% | -4 | -2%
O=C(CCCCn1c(=O)c2ccccc2n(Cc2cccc(F)c2)c1=O)NCCc1ccccc1 | . | . | -1%[59 µM] | . | . | -2%
CC(C)(C)c1cccc(P(=O)(c2ccccc2)c2ccccc2)c1O | 0% | -5% | -1% | 18% | 0 | -13%
C[C@@](N)(C(=O)O)[C@@H]1C[C@@H]1C(=O)O | . | . | 18%[59 µM] | -20% | . | 0%
O=C(NN1C(=O)/C(=C/C=C/c2ccco2)SC1=S)c1ccccc1O | -2% | 6.7µM* | . | 56µM* | -1 | 46%
O=C(CN1CCN(c2ccccc2O)CC1)Nc1cc([N+](=O)[O-])ccc1Cl | 1% | -8% | 45µM* | 1% | 1 | 5%
CCn1c2ccccc2c2cc(CN3CCN(Cc4ccc(Cl)cc4)CC3)ccc21 | . | . | 0.5µM* | . | . | 2%
COc1ccccc1NC(=O)C(C)N(C)CC(=O)Nc1cccc2ccccc12 (configuration not stated) | 1% | 2% | . | . | 0 | -11%
CCc1ccc(NC(=O)CSc2nc3c(sc4ccccc43)c(=O)n2CCCOC(C)C)cc1 | . | . | 12%[59 µM] | . | . | 17%
CCCn1c2ccccc2c2cnn(CC(=O)NCc3cc(OC)ccc3OC)c(=O)c21 | . | . | 5%[59 µM] | . | . | 1%
CCC(=Cc1ccc(CC)cn1)CC | 0% | -11% | 40µM* | -7% | -2 | 3%
CCOC(=O)Cc1csc(NC(=O)CSc2cc(Cl)ccc2Cl)n1 | -1% | -3% | 22µM* | -14% | 0 | 2%
COc1ccc(/C=C2/C(=O)N(c3cccc(F)c3)N=C2C)c(OC)c1 | -2% | ? | 19%[0.501 µM] | 2% | -3 | -20%
COc1ccccc1NC(=O)C(=O)NCCc1csc(-c2cccc(F)c2)n1 | . | . | 16%[59 µM] | . | . | 12%
COc1ccc(S(=O)(=O)NNC(N)=S)cc1 | 0% | -3% | 16µM* | 28µM* | -1 | 3%
O=C(Cc1ccccc1I)Nc1ccccc1 | . | . | . | 26% | . | .
CCCn1c(SCC(=O)N2N=C3/C(=C/c4ccc(OC)cc4)CCCC3C2c2ccc(OC)cc2)n[nH]c1=O (configuration not stated) | 0% | 6% | ? | -21% | -1 | -8%
SMILES | MmCpn inh | PLK1 PBD block | G9a block | Sfp PPTase inh | CCT modulator | VDR inh
CCOCCCN1CN(S(=O)(=O)c2ccc(Cl)cc2)c2nc3ccccc3nc21 | -3% | -1% | 5%[0.501 µM] | -1% | -3 | 8%
CCCn1c(NCc2ccccn2)nc2ccccc21 | 1% | -6% | 5.6µM* | ? | -12 | -16%
CCOC(=O)c1cc2c(C)n(-c3ccc(OCC)cc3)c(C)c2ccc1=O | -3% | -8% | . | 79µM* | -1 | -8%
C=CCNC(=S)NN=C1CCC(c2ccccc2)CC1 (configuration not stated) | 4% | -10% | 13µM* | -13% | -2 | -3%
COC1OC(CO)C(OC2OC(C(=O)O)C(OC3OC(COS(=O)(=O)O)C(OC4OC(C(=O)O)C(OC5OC(CO)C(OC6OC(C(=O)O)C(OC7OC(COS(=O)(=O)O)C(OC8OC(C(=O)O)=C[C@H](O)C8OS(=O)(=O)O)C(O)C7NC(C)=O)[C@@H](O)C6O)C(O)C5NC(C)=O)[C@@H](O)C4O)C(O)C3NC(C)=O)[C@@H](O)C2O)C(O)C1NC(C)=O (some centres not stated) | . | . | ? | 14% | . | -3%
COc1cccc(/C=N/N2CCN(C)CC2)c1 | 0% | -4% | -8%[59 µM] | 10% | -1 | 0%
O=[N+]([O-])c1ccc(C(=S)N2CCCC2)cc1 | 2% | 21µM* | -113%[59 µM] | 50µM* | -2 | -29%
CCN(CC)CCNC(=O)C(=O)Nc1c2c(nn1-c1ccc(F)cc1)CSC2 | . | . | -37%[59 µM] | . | . | 9%
Nc1cccc2c1C(=O)N(C(=O)c1cccc(S(=O)(=O)N3CCCCCC3)c1)C2=O | -4% | 3.2µM* | ? | -17% | -3 | ?
O=C1c2ccccc2C(=O)c2c(O)ccc(O)c21 | . | . | . | ? | . | 45µM*
Oc1cc2c(cc1CN1CCc3ccccc3C1)OCO2 | 0% | ? | 20µM* | -1% | -2 | 8%
COc1cccc(C2C3(C#N)C(N)=NC(OC)(OC)C23C#N)c1 (configuration not stated) | 0% | -1% | 20% | 2% | 1 | -8%
COc1ccc(C)c2sc(N(Cc3cccnc3)C(C)=O)nc12 | . | . | 7%[59 µM] | . | . | -4%
CN1CC(C(=O)O)Cc2c1ccc1ccccc21 (configuration not stated) | -4% | -25% | 20µM* | ? | -1 | 23%
CCOC(=O)C1CCCCN1S(=O)(=O)c1csc(C(N)=O)c1 (configuration not stated) | . | . | -30%[59 µM] | . | . | 10%
CNC(=O)CCCc1nc(-c2ccccc2Cl)no1 | 0% | 24µM* | -12% | 5% | -2 | -8%
Cc1c(CCC(=O)NCc2ccc(F)cc2)c(=O)oc2cc(O)ccc12 | . | . | 20%[59 µM] | . | . | 1%
CCN(CC)c1ccc(C2Nc3ccccc3-c3cc(C)nn32)cc1 (configuration not stated) | . | . | 22µM* | . | . | -3%
CC(=O)c1ccc2c(c1)C1C=CCC1C(c1ccncc1)N2 (configuration not stated) | 0% | -16% | ? | -28% | -2 | -16%
O=C(O)CN1CCCCCC1=O | -3% | 3% | -4% | 20% | -3 | -16%

Screening results: PubChem BioAssay, National Center for Advancing Translational Sciences (NCATS)
